# Only some compounds are listed: those with a hit (about 2.2% of all), similar ones and a draw of the others.
# IEC-6 cytotox = IEC-6 cytotoxicity, counter-screen for KLF5 inhibitors; 0.78% of 290,000 active; luminescence viability; inhibition, % at 5 µM;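 further: 0% = plate median of test compound wells and 100% = cytotoxic reference compound wells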
# Ba/F3 V617F tox = reduce viability of Ba/F3 cells dependent on JAK2V617F | Ba/F3 EpoR-JAK2V617F viability, ATP luminescence | inhibition, % at 5.6 µM | 1.1% of 220,000 active;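 active means inhibition above the campaign mean plus 3 SD over all tested compounds, cut at about 24% in these data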;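 further: cytokine-independent growth of Ba/F3 cells driven by EpoR plus mutant JAK2; 0% = DMSO-treated cells and 100% = JAK inhibitor I control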
# APP transl inh = APP translation inhibition. inhibition, % at 2 µM. 0.82% of 190,000 active. AID 1285. SH-SY5Y APP 5'UTR-luciferase reporter, luminescence;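 active means inhibition above a set limit, derived from the sample mean plus 3 SD, cut at about 45% in these data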
# KLF5 inh = inhibitors of KLF5 expression. DLD-1 KLF5 promoter-luciferase reporter, luminescence. inhibition, % at 5 µM. 0.23% of 290,000 active. AID 1700;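 active means inhibition above a per-plate limit of that plate's mean compound inhibition plus 3 SD, cut at about 60% in these data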;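 further: 0% = DMSO wells and 100% = LY294002 at 200 µM; higher means less KLF5 promoter-driven luciferase light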
# aSyn 5UTR inh = MLPCN primary screen, SNCA 5' untranslated region; AID 1813; 0.82% of 300,000 active; alpha-synuclein 5'UTR reporter, inhibitor activity; inhibition, % (tested at 7.5 µM); in the data active means inhibition above about 60%;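 further: H4 neuroglioblastoma cells stably carrying SNCA 5'UTR luciferase fusion; 0% = DMSO wells and 100% = positive control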
# BaF3 parental = parental Ba/F3 viability inhibition as JAK2V617F counter-screen | CellTiter-Glo ATP luminescence | inhibition, % at 5.6 µM | 1.1% of 220,000 active;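 active means inhibition above a per-campaign cutoff, the mean inhibition of all tested compounds plus 3 SD, cut at about 27% in these data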;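 further: 0% = DMSO wells and 100% = JAK Inhibitor I control wells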
# IEC-6 tox confirm = IEC-6 cytotoxicity, confirmation assay; inhibition, % at 5 µM; IEC-6 rat intestinal epithelial viability, luminescence; 63% of 1,900 active; shares compounds with IEC-6 cytotox;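 further: 0% = vehicle and 100% = reference cytotoxic drug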
# Numbers without * were called inactive; . = not tested or not shown. Unless noted, no stated cut-off is given here; in the data, active means inhibition above about 22%; inactive means the rest.
SMILES,IEC-6 cytotox,Ba/F3 V617F tox,APP transl inh,KLF5 inh,aSyn 5UTR inh,BaF3 parental,IEC-6 tox confirm
Cc1ccc(Cl)cc1N(C)C(=O)Cn1ncc2c([nH]c3ccccc32)c1=O,1,.,.,-13,27,.,.
Cc1ccc(NC(=O)CN2CCc3ccccc3C2)cc1S(=O)(=O)N(C)C,-7,1,-12,-15,17,4,.
Cc1cnc(NC(=O)CCCc2nc3ccccc3s2)s1,-1,1,9,-4,30,6,.
Cc1cc(OCCSc2nnc(-c3cccs3)n2C)ccc1Cl,-4,0,-10,-27,-21,8,.
CSc1nsc(N/N=C/c2ccccc2)c1C#N,34*,0,-43,-6,-150,5,33*
CN(C)CCCNC(=O)C1(O)c2cc(Br)ccc2NC(=O)N1c1c(F)cccc1F (stereo not given),0,.,.,-28,-1,.,.
CC(=O)N1CCc2cc(S(=O)(=O)CCC(=O)Nc3cc(C)cc(C)c3)ccc21,-5,.,.,-33,0,.,.
Cc1cc(C)cc(OCCCCn2cncn2)c1,-2,.,.,-26,8,.,.
Cc1noc(C)c1S(=O)(=O)N(CC(=O)NC(C)c1ccccc1)c1ccc(C(C)C)cc1 (stereo not given),0,.,.,-14,-3,.,.
CCNc1oc(/C=C/c2ccc(OCC)cc2)nc1C#N,52*,.,.,-17,-188,.,36*
S=C(Nc1ccccc1)N1CCOCC1,-1,1,1,-17,18,5,.
Cc1cnc(C(=O)Nc2cccc3cccnc23)cn1,91*,90*,74*,-1,-25,34*,18
CC(=O)N(/N=C/c1ccc([N+](=O)[O-])o1)c1nc2ccccc2c(=O)n1-c1ccccc1,55*,5,.,14,-61,4,8
CC(NC(=O)/C(C#N)=C/c1ccc([N+](=O)[O-])o1)c1ccccc1 (stereo not given),48*,.,.,3,-54,.,16
CCC(=O)NC(c1ccc(C)cc1)c1ccc2cccnc2c1O (stereo not given),61*,.,.,73*,81*,.,82*
CCn1ncc(C2=NOC(C(=O)NCc3ccc(OC)cc3)C2)c1C (stereo not given),22*,-2,-5,-3,13,1,10
Cc1cccc(/C=C(\c2nc3ccccc3[nH]2)S(=O)(=O)c2ccccc2)c1,25*,1,12,-7,-118,5,32*
Cc1ccc(-n2c(O)c(/C=C3/C(c4ccccc4)=Nc4ccccc43)c(=O)[nH]c2=O)cc1,66*,74*,76*,28,-4,61*,60*
CCOC(=O)c1[nH]c(C)c(C(=O)NCC2CCCO2)c1C (stereo not given),2,-2,-12,11,10,5,.
Cc1nc2cc3ccccc3cc2n1C,0,7,-1,-9,-8,15,.
Cc1nn(CCCC(=O)NCc2ccco2)c(=O)c2nn(-c3ccccc3)c(C)c12,1,.,.,-15,21,.,.
CC1CCN(Cc2ccc(-c3nnn(CC(=O)Nc4ccccc4Cl)n3)cc2)CC1,34*,-2,3,5,-3,3,26*
C=C1C(=O)[C@@]23[C@H](O)C[C@@H]4C(C)(C)CC[C@H](O)[C@@]4(C)[C@@H]2CC[C@@H]1[C@H]3O,65*,98*,84*,12,18,92*,44*
O=C1CC(c2cccnc2)c2cc3c(cc2N1)OCCO3 (stereo not given),7,6,-8,-2,37,12,.
COc1ccc(C(=O)N/N=C/c2ccccc2OC(=O)c2ccccc2)cc1,94*,.,.,-64,53,.,12
SMILES,IEC-6 cytotox,Ba/F3 V617F tox,APP transl inh,KLF5 inh,aSyn 5UTR inh,BaF3 parental,IEC-6 tox confirm
Cc1cccc(/C=N/NC(=O)c2c(-c3ccccc3)noc2C)c1O,27*,.,.,44,62*,.,48*
Cc1cc(C)n(C(C)CNS(=O)(=O)c2ccccc2)n1 (stereo not given),4,.,.,-5,-4,.,.
CC(C)CN(C(=O)c1ccc([N+](=O)[O-])s1)c1c(N)n(Cc2ccccc2)c(=O)[nH]c1=O,.,.,.,.,2,.,.
O=C(Nc1ccc(S(=O)(=O)N2CCOCC2)cc1)c1cc(-c2cc(Cl)ccc2O)n[nH]1,36*,77*,.,42,34,60*,5
COC(=O)N/N=C/c1cn(Cc2ccccc2F)c2ccccc12,4,1,.,-22,51,-5,.
COc1ccccc1CNC(=O)COC(=O)c1nc(Cl)ccc1Cl,.,.,.,.,5,.,.
O=C(c1cc(-c2ccccc2Cl)nc2ccc(Br)cc12)N1CCN(c2ccccn2)CC1,46*,.,.,10,23,.,6
Cc1ccc(N=Cc2cc(Cl)cc(Cl)c2O)nc1,-1,-2,-1,-12,-3,0,.
CCN1CCN(C(=O)c2ccc(-c3nc4ccccc4s3)s2)CC1,2,3,-131,-104,-66,6,.
COc1ccc(-c2ccnc(-c3ccncc3)n2)cc1,30*,19,.,10,-2,13,18
O=[N+]([O-])c1cc(Cl)cc2c1nc(NCCO)c1ccccc12,25*,-1,.,21,-207,8,26*
C1=C(CCNc2ncnc3c2[nH]c2ccccc23)CCCC1,39*,73*,-25,-35,.,63*,24*
Cc1ccc(N(CC(=O)NC2CCCC2)C(=O)CNC(=O)c2cccs2)cc1F,0,.,.,5,15,.,.
Cn1cccc1/C=C1\SC(=Nc2ccc(O)cc2)NC1=O,90*,89*,.,46,-47,87*,66*
Cc1nc2c(oc3ccc(Cl)cc32)c(=O)[nH]1,0,-2,.,7,-13,1,.
CCCOc1ccc(C(=O)NNC(=S)NC(=O)c2cccs2)cc1,39*,.,.,28,54,.,50*
Cc1ccsc1C(=O)NCCc1nnc2ccccn12,-2,.,.,-81,-78,.,.
Cc1cc(C)n(-c2nc3ccccc3c(=O)n2OCC(=O)OCc2ccccc2)n1,58*,-1,51*,8,62*,4,30*
CCc1ccccc1NC(=S)N(Cc1cccc(C)c1)c1cccnc1,1,3,-27,-22,9,2,.
Cn1cnc([N+](=O)[O-])c1Sc1ncnc2nc[nH]c12,35*,56*,.,-5,46,29*,47*
COC(=O)c1c(NC(=O)c2ccc([N+](=O)[O-])o2)sc2c1CCN(C(C)C)C2,96*,.,.,0,105*,.,60*
COc1ccc(-c2nc(CCl)cs2)cc1,-2,-3,-4,-29,-142,0,.
COc1cccc(NC(=O)Nc2ccc(Br)cn2)c1,-4,-1,.,-85,-192,-6,.

# Source: PubChem
